Source: PubChem BioAssay (several laboratories)
Shown are actives, neighbours in structure and some others; about 3% of the full set was active somewhere.
Mtb BioA inh – inhibitors of Mycobacterium tuberculosis BioA enzyme; actives 0.096% (n = 360,000); inhibition, % at 9.99 µM; purified M. tuberculosis BioA enzyme, plate reader; in the data active = inhibition above about 40%
GDH-TPI counter-1 – counter-screen for M. tuberculosis FBA inhibitors: GDH-TPI coupled enzymes. actives 1.2% (n = 360,000). inhibition, % at 4.8 µM. GDH-TPI coupled enzyme counterscreen, NADH absorbance. AID 588335; in the data active = inhibition above about 30%;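 note: 0% = DMSO wells and 100% = wells lacking the enzyme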
BH1578 lux ind – inducers of Vibrio cholerae quorum light production without autoinducers. V. cholerae BH1578 lux reporter, luminescence, 6 h. activation, % at 18.7 µM. actives 0.16% (n = 350,000). AID 588436; in the data active = activation mostly above about 9.7%, no sharp cut-off
Mtb FBA inh – inhibits M. tuberculosis FBA enzyme. purified M. tuberculosis FBA, fluorescence read-out. inhibition, % at 1 µM. actives 2.3% (n = 360,000). P9WQA3;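 note: 0% = vehicle and 100% = reference inhibitor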
Target sequence (P9WQA3 whole entry, looked up): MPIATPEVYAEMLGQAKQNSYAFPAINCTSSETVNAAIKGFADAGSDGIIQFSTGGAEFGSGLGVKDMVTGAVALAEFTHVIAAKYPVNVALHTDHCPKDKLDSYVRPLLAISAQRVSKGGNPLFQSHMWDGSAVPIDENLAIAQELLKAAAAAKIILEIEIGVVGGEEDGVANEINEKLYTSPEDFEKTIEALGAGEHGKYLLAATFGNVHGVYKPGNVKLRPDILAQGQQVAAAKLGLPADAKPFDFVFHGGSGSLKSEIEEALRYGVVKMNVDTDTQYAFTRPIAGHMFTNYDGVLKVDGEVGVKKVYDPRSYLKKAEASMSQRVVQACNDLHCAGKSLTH
Mtb FBA inh conf – confirmation of M. tuberculosis fructose-bisphosphate aldolase inhibitors. shares compounds with Mtb FBA inh. purified M. tuberculosis FBA, fluorescence read-out. inhibition, % at 1 µM. actives 78% (n = 5,600). AID 651616;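 note: 0% = vehicle wells and 100% = reference inhibitor wells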
GDH-TPI counter-2 – counter-screen for M. tuberculosis FBA inhibitors: GDH-TPI coupled enzyme inhibition | actives 81% (n = 5,600) | GDH-TPI coupled enzyme counterscreen, fluorescence | inhibition, % at 1 µM | shares compounds with Mtb FBA inh; in the data active = inhibition above about 10%
An asterisk follows results filed as active; i = inactive; . = not tested or not shown; + = active, no number. Cut-off read from the data, not from the text of the source, unless noted: active = inhibition above about 27%; inactive = the rest.

SMILES	Mtb BioA inh	GDH-TPI counter-1	BH1578 lux ind	Mtb FBA inh	Mtb FBA inh conf	GDH-TPI counter-2
O=C(C[C@@H]1CC[C@@H]2[C@H](COC[C@H](O)CN2S(=O)(=O)c2ccccc2)O1)N[C@@H]1CCN(Cc2ccccc2)C1	1.4	.	.	.	.	.
COc1ccc2c(C)cc(=S)[nH]c2c1	.	6.1	-0.4	5.4	.	.
CC(=O)Oc1c(-c2ccc(Br)o2)oc2ccccc2c1=O	0.0	30.0	-0.4	78.7*	46.9*	40.9*
Cc1cc(/C=C(\C#N)C(=O)NCc2ccccc2)cc(C)c1O	-2.3	6.9	-0.2	-14.3	.	.
COCCNC(=O)c1ccc(-c2ccc(OC)cc2C)c2ccoc12	3.6	-8.0	0.3	95.0*	55.1*	43.5*
N#Cc1nc(-c2ccccc2F)oc1NCCN1CCOCC1	0.4	11.9	-0.2	35.8*	83.8*	80.6*
O=C(NN1C(=O)c2ccccc2NC1c1ccoc1)c1ccccc1 (stereo unspecified)	2.2	0.9	-0.4	8.1	.	.
C[C@@H]1CN([C@@H](C)CO)S(=O)(=O)c2ccc(C#Cc3cccnc3)cc2O[C@H]1CN(C)C(=O)CN(C)C	0.2	.	.	.	.	.
Cc1ccc2c(c1)c(C)cc[n+]2Cc1ccccc1	2.1	6.7	i	11.9	.	.
CC(=O)NN1C(=O)c2ccccc2NC1c1ccccc1F (stereo unspecified)	3.3	-3.3	-0.6	33.9*	81.4*	50.9*
Cc1c(OCC(=O)NC(Cc2ccc(Cl)cc2)C(=O)O)ccc2c3c(c(=O)oc12)CCCC3 (stereo unspecified)	3.5	6.9	-0.5	5.8	.	.
O=C(O)C[C@H]1C[C@H]2c3cc(NC(=O)CC4CC4)ccc3O[C@H]2[C@@H](CO)O1	-0.7	.	.	.	.	.
COc1cc(/C=C/C(=O)O)ccc1OS(=O)(=O)c1c(C)c(C)cc(C)c1C	-1.0	5.7	-0.1	2.3	.	.
CC(=O)c1ccc(-c2ccc(C(=O)NCC(c3ccco3)N(C)C)o2)cc1 (stereo unspecified)	15.7	47.2*	1.3	68.0*	-1.9	-1.6
C[C@@H]1CN([C@H](C)CO)C(=O)Cc2cc(NC(=O)Cc3cn(C)c4ccccc34)ccc2O[C@H]1CN(C)C(=O)Nc1ccccc1	0.7	.	.	.	.	.
CCCC(=O)Nc1ccc2c(c1)OC[C@@H](C)N(C(=O)c1ccccn1)C[C@@H](C)[C@@H](OC)CN(C)C2=O	0.0	.	.	.	.	.
O=c1c2ccccc2oc2ccc(NCCCN3CCOCC3)cc12	12.5	7.9	i	0.9	.	.
COC(=O)Cc1c(C)c2ccc(OCC(C)=O)c(C)c2oc1=O	-0.5	12.7	-0.3	78.7*	-1.8	-4.3
CCOC(=O)c1[nH]c2ccc(OC)cc2c1NC(=O)CCN1CCc2ccccc2C1	1.0	6.7	0.5	39.5*	86.9*	83.0*
COc1ccc(Nc2cc3n(c(=O)n2)CCc2cc(OC)c(OC)cc2-3)cc1	3.1	24.5	-1.1	22.4	.	.
CCn1nnc(NC(=O)c2cccc(-c3cc4ccccc4oc3=O)c2)n1	20.2	19.4	-0.3	48.5*	153.4*	118.5*
COCC#Cc1ccc2c(c1)O[C@@H](CN(C)C(=O)Nc1ccccc1F)[C@H](C)CN([C@@H](C)CO)S2(=O)=O	-6.0	.	.	.	.	.
COCC(=O)N1C[C@H](C)[C@H](OC)CN(C)C(=O)c2ccc(NC(=O)c3cc(C)on3)cc2OC[C@H]1C	0.6	.	.	.	.	.
Cc1ccc(S(=O)(=O)Nc2cccc3c2O[C@@H](CN(C)CC2CC2)[C@H](C)CN([C@@H](C)CO)C3=O)cc1	4.9	.	.	.	.	.
CS(=O)(=O)c1ccc2nc(NC(=O)c3cccc(NS(=O)(=O)c4ccc(F)c(F)c4)c3)sc2c1	.	9.8	-0.1	29.0*	150.6*	138.8*
SMILES	Mtb BioA inh	GDH-TPI counter-1	BH1578 lux ind	Mtb FBA inh	Mtb FBA inh conf	GDH-TPI counter-2
CCOC(=O)Cc1c(C)nc2cc(-c3ccc(Cl)cc3)[nH]n2c1=O	.	4.6	-0.2	1.4	.	.
COc1cccc(-c2cnc3c(c2)C(=O)N([C@H](C)CO)C[C@@H](C)[C@@H](CN(C)Cc2ccc(F)cc2)O3)c1	5.2	.	.	.	.	.
COc1cc(OC)cc(-c2c(-c3cccs3)c3cc(-c4ccc(OC)c(OC)c4)ccc3n2C)c1	0.4	18.7	i	32.5*	+	170.3*
Cc1c(OCC(=O)OC(C)C)ccc2c3c(c(=O)oc12)CCC3	0.4	17.3	6.2	12.5	.	.
Cc1c(/C=N/NC(=O)c2ccccc2O)c2ccccn2c1C(=O)c1ccc(F)cc1	.	14.7	-0.3	4.8	.	.
Cc1nc2c(C)cccn2c(=O)c1NC(=O)COc1ccccc1	-4.5	20.1	-8.2	-0.2	.	.
Cc1oc2c(O)c(O)ccc2c(=O)c1-c1ccc(Cl)cc1	8.6	15.3	i	-1.5	.	.
Cc1[nH]n(-c2ccccc2)c(=O)c1/C=N/NC(=O)COc1ccccc1[N+](=O)[O-]	.	15.8	-0.3	-1.3	.	.
CCOC(=O)c1cc2nc(-c3ccco3)cc(C(F)(F)F)n2n1	-2.0	6.8	i	28.5*	+	+
Cc1ccn2c(c1)nc(=O)c1cc(S(=O)(=O)N3CCOCC3)ccc12	0.6	9.6	-0.1	79.1*	152.6*	108.7*
Cc1ccc2nc(-c3ccco3)c(Cc3cccc(F)c3)n2c1	-4.3	.	.	31.5*	+	137.9*
Cc1c(CC(=O)O)c(=O)oc2c(C)c(OCc3c(F)cccc3Cl)ccc12	-0.1	12.1	i	43.8*	75.7*	67.2*
Cc1c(OC(C)C(=O)NCCN2CCOCC2)ccc2c3c(c(=O)oc12)CCCC3 (stereo unspecified)	7.5	1.9	-0.6	34.1*	50.4*	37.7*
Cc1cc(OC(C)C(=O)NCCCN2CCOCC2)c2c(C)c(C)c(=O)oc2c1 (stereo unspecified)	-0.4	9.2	-19.6	63.5*	168.0*	180.8*
O=C(Cn1ccc(C(F)(F)F)n1)N/N=C/c1ccc(N2CCOCC2)cc1	.	30.6	-0.1	39.0*	127.4*	101.6*
Cc1c(C)c2ccc(OCC(=O)N3CCC(C(=O)O)(c4ccccc4)CC3)c(C)c2oc1=O	12.7	9.0	-0.5	99.2*	102.5*	90.6*
O=c1[nH]c(N/N=C/c2ccccc2)nc2ccccc12	.	14.8	i	56.4*	-5.0	-4.9
Cc1noc(C)c1NC(=O)Nc1cccc2c1O[C@H](CN(C)Cc1ccc(-c3ccccc3)cc1)[C@@H](C)CN([C@@H](C)CO)C2=O	-5.8	.	.	.	.	.
CCC(C)(C)C(=O)Nc1ncc(S(=O)(=O)c2ccc([N+](=O)[O-])cc2)s1	0.0	-3.5	6.2	75.8*	3.5	-1.1
Fc1cccc2sc(Nc3nc4cc5c(cc4s3)OCCO5)nc12	.	15.8	-0.3	39.3*	-4.9	-5.2
CCN(CC)S(=O)(=O)c1ccc(-c2cn3ccccc3n2)cc1	-1.6	5.4	i	86.2*	158.1*	112.7*
Fc1cc(F)c2nc(Nc3nc4cc5c(cc4s3)OCO5)sc2c1	.	10.6	-0.3	32.4*	84.4*	66.1*
